According to PubChem BioAssay AID886 (National Center for Advancing Translational Sciences (NCATS), 2007):
Several values for one entry are separate records, joined by “and”; a condition that tells them apart may be missing. Identical values can stand only once. In all, about 73,000 compounds went through this assay and about 2,500 (3.4%) were called active. Not shown: some 7% with an inconclusive outcome. Calls follow the shape of the dose curve; as a rule, active = well fitted inhibition curve with a large enough effect; inconclusive = small, poorly fitted or top-dose-only effect; inactive = no such curve, though single readings can be large or run the other way. The sample as a whole holds a higher share of actives than the screen did.

These compounds were tested against 3-hydroxyacyl-CoA dehydrogenase type-2 (Homo sapiens) (UniProt Q99714) (assay: qHTS Assay for Inhibitors of HADH2 (Hydroxyacyl-Coenzyme A Dehydrogenase, Type II)). Settings: recombinant HADH2, NADH fluorescence, beta-hydroxybutyryl-CoA; series mostly up to 57.1 µM; activity change, negative = inhibition: at the top concentration.
Procedure, shortened: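 Read-out: 360 nm excitation, 450 nm emission, kinetic over 4 min. Conditions: His-tagged human HADH2 20 nM, pH 9.0 Tris with Tween-20, 1 mM NAD+, 90 uM beta-hydroxybutyryl-CoA.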
% is scaled to controls: 0 for no effect and ±100 for the full control effect; potency is read from the fitted curve at half-maximal effect.
Also: nearly all actives have a fitted effect of over 60% in size.

Sequence of 3-hydroxyacyl-CoA dehydrogenase type-2 (Homo sapiens) (Q99714 whole entry, looked up): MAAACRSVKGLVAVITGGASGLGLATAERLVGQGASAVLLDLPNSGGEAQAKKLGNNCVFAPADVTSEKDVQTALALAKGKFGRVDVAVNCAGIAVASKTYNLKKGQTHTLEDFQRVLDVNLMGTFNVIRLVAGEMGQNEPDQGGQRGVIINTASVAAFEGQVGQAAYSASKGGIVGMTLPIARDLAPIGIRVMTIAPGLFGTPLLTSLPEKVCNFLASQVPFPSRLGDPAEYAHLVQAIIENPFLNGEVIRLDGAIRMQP
Sequence of 3-hydroxyacyl-CoA dehydrogenase type-2 (Homo sapiens) (Q99714 whole entry, looked up): as above

Activity change, negative = inhibition, inactive:
CCN1C(=O)/C(=C\N2CCN(c3cccc(Cl)c3)CC2)SC1=S -1.99%
Cc1ccccc1NC(=O)c1ccccc1 -21.2%
COC(=O)C1=CN(C)C=C(C(=O)OC)C1c1ccc(Cl)cc1Cl 16.3%
O=c1c(-c2cc(F)cc(F)c2)nc2cnc(Oc3ccccc3)nc2n1C[C@H]1CCCO1 13.6%
O=C(O)[C@@H]1[C@@H](C(=O)O)[C@]23C[C@@]2(C(=O)O)[C@]2(C(=O)O)CCC3=C3CCCC312 14.2% [at 11.4 µM]
N#Cc1ccc(CN2CCCC3(CCN(C(=O)c4ccco4)CC3)C2)cc1 -3.04%
COCCNc1cc(-c2c(C)noc2C)ncn1 2.69%
C1CCC2OC2C1 (stereo not given) -5.38%
O=C(CS(=O)(=O)Cc1ccccc1)NCC1CCCO1 (stereo not given) 3.24%
COc1ccccc1C(=O)n1nc(-c2ccccc2)nc1N 0.521%
N[C@@H](C(=O)O)c1ccc(P(=O)(O)O)cc1 11%
Cc1nc2nc(COc3ccccc3)[nH]n2c(=O)c1Cc1ccccc1 1.89%
Cc1cc(N2CCCCC2)nc2ccc(Cc3ccc4nc(N5CCCCC5)cc(C)c4c3)cc12 1.3% [at 11.4 µM]
Cc1cccn2c(=O)c3cc(C(=O)NCc4ccccn4)n(C)c3nc12 27.5%
CCNCCCNCCCNCCCNCC 6.34%
CCn1c(CNC(=O)c2ccc(OC)c(OC)c2)nnc1SCC(=O)Nc1ccccc1 17.2%
Cc1ccc2nc(CC(=O)c3ccc4ccccc4c3)c(=O)[nH]c2c1 11.5% [at 11.4 µM]
CC(Sc1nc2ccccc2c(=O)n1Cc1ccco1)C(=O)c1ccccc1 (stereo not given) 0.159%
COC(=O)c1cccc(NC(=O)CSc2nc(C)cc(=O)[nH]2)c1 -17.2%
O=c1cc(-c2ccccc2)nc(N2CCCCC2)[nH]1 -16.5%
CCCC(Cl)CCCC(Cl)CCC(Cl)CCC(Cl)CCC(Cl)CCCC(Cl)CCC (stereo not given) 0.0337%
O=C(c1ccco1)N1CCC2(CC1)CCN(c1ncccn1)CC2 -1.68%
COc1ccc(CCn2c(-c3ccco3)nc3nc4ccccc4nc32)cc1OC -13.7%
CCCn1c(-c2ccc(F)cc2)nc2c(NC3CCN(Cc4ccccc4)C3)nc(C)nc21 (stereo not given) -21.3%
O=C(O)c1cccc(S(=O)(=O)NCCO)c1 -11.5% [at 11.4 µM]
Cc1nc2cnc(N3CCN(C)CC3)nc2n(C[C@H]2CCCO2)c1=O 75.2%
COC(=O)[C@@]1(Cc2ccc(OC)cc2)[C@H]2c3cc(C(=O)N4CCCC4)n(Cc4ccc(C(F)(F)F)nc4)c3C[C@H]2CN1C(=O)c1ccccc1 3.4%
COc1ccccc1-c1nc(NCc2cccs2)c2ccccc2n1 -23.6%
COc1ccc(C(=O)Nc2nncs2)c(OC)c1 -22.5%
CC1=C(C(=O)OCc2ccccc2)C(c2ccc(C(F)(F)F)cc2)NC(=O)N1CCCCCC(=O)O (stereo not given) 6.51%
Fc1ccc(-c2ccc(-c3nn4c(-c5ccco5)nnc4s3)o2)cc1 -24.2%
O=c1c(-c2ccc(F)cc2)nc2cncnc2n1-c1ccccc1 -15.3%
COc1ccc(-c2nc3cnc(OC)nc3n(Cc3ccc(F)cc3)c2=O)cc1 2.45%
CO[C@@H]1/C=C\O[C@]2(C)Oc3c(C)c(O)c4c(O)c(c(CN(C)C)c(O)c4c3C2=O)NC(=O)/C(C)=C\C=C[C@@H](C)[C@@H](O)[C@H](C)[C@@H](O)[C@H](C)[C@H](OC(C)=O)[C@@H]1C -4.82% [at 11.4 µM]

Potency, inactive:
CC(C)C[C@@H](CC(=O)N[C@@H](CCC(=O)O)CC(=O)O)NC(=O)[C@@H]1CCCC[C@H]1NC(=O)C[C@@H](NC(=O)C[C@H](Cc1c[nH]c2ccccc12)NC(=O)[C@@H]1CCCC[C@H]1N)C(C)C

Potency, active:
CCc1c(C)nc2cc(-c3cccs3)[nH]n2c1=O 39.8 µM
Cc1ccc(-n2c(N)c(C(=O)N3CCOCC3)sc2=S)c(C)c1 3.16 µM
O=c1cc(-c2ccccc2)[nH]c2nc(Cl)ccc12 25.1 µM
Cc1cccn2c(=O)c3cc(C#N)c(=NC(=O)c4cccnc4)n(CC4CCCO4)c3nc12 (stereo not given) 25.1 µM
Oc1cc2c(cc1O)CN(C(=S)NCCc1ccc(Cl)cc1)CCC2 1.58 µM and 631 nM
CCCCn1c(SCC(=O)NCC2CCCO2)nc2ccc(N3CCOCC3)cc2c1=O (stereo not given) 10 µM
CCOC(=O)c1[nH]c2ccc(OC)cc2c1NC(=O)N1CCOCC1 25.1 µM
Cc1nc2c(c(=O)n1Cc1ccco1)c1nc3ccccc3nc1n2Cc1ccccc1 25.1 µM
Cc1cccc(-n2ncc3c(N4CCc5ccccc54)ncnc32)c1 3.16 µM
O=C(O)c1c(Br)c(Br)c(Br)c(Br)c1C1c2ccc(O)cc2Oc2cc(O)ccc21 1.58 µM
